Measured values: the supplement of paper PMC12067926
A number with no mark means an inactive call.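 The calls were made as follows: active = growth AUC significantly below the DMSO wells by Dunnett test; inactive = the rest.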

compound: COc1c(Cl)ccc(Cl)c1C(=O)O; experiment: relative growth (AUC of 72 h growth curve relative to DMSO control, dAUC) (ratio); higher = more growth (less inhibition), active = hit call of the paper; conditions: 20 µM
Experimental: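 Environmental bacterial isolates (Iceland stream sediment and Silwood Park soil) and whole stream-sediment communities were grown in LB from a 1:100 dilution with each pesticide at 20 µM (1% DMSO). A600 was read hourly for 72 h and the area under a spline-fitted growth curve (AUC) was computed. dAUC is the mean AUC of 3 biological replicates divided by the mean AUC of the DMSO controls. Significance was tested by Dunnett's test against the DMSO control.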

Row | Target | relative growth
1 | Microbacterium 1 (Microbacterium arborescens) | 1.02
2 | Arthrobacter 1 (Arthrobacter humicola) | 0.981
3 | Flavobacterium 1 (Flavobacterium glaciei) | 1
4 | Paenibacillus 1 (Paenibacillus castaneae) | 1.01
5 | Aeromonas 1 (Aeromonas sp. AE235) | 1.02
6 | Aeromonas 2 (Aeromonas sobria) | 1.01
7 | Pseudomonas 6 (Pseudomonas sp.) | 1.1
8 | Rhizobium 1 (Rhizobium herbae) | 0.947
9 | Sphingomonas 2 (Sphingomonas sp.) | 1.01
10 | Serratia 1 (Serratia sp. 2015-2462-01) | 1.02
11 | Pseudomonas 4 (Pseudomonas peli) | 1.01
12 | Hymenobacter 1 (Hymenobacter glaciei) | 1
13 | Pseudomonas 2 (Pseudomonas vancouverensis) | 0.985
14 | Arthrobacter 3 (Arthrobacter sp.) | 1.07
15 | Community 8 | 0.99
16 | Oryzobacter 1 (Oryzobacter terrae) | 0.925

Row | Target | relative growth
17 | Argrobacterium 1 (Agrobacterium sp.) | 1.01
18 | Community 6 | 1.03
19 | Arthrobacter 2 (Arthrobacter humicola) | 1.1
20 | Community 4 | 1.09
21 | Pseudomonas 1 (Pseudomonas baetica) | 0.637
22 | Community 10 | 1.03
23 | Bacillus 1 (Bacillus foraminis) | 1.07
24 | Prolinoborus 1 (Prolinoborus fasciculus) | 0.986
25 | Community 9 | 1.09
26 | Neobacillus 1 (Neobacillus soli) | 1.06
27 | Flavobacterium 2 (Flavobacterium succinicans) | 1.01
28 | Aeromonas 3 (Aeromonas popoffii) | 1.02
29 | Carnobacterium 1 (Carnobacterium gallinarum) | 1.19
30 | Community 7 | 0.945
31 | Pseudomonas 3 (Pseudomonas mandelii) | 0.984
32 | Pseudomonas 5 (Pseudomonas baetica) | 1.02
